Screening data (PubChem BioAssay)
Compounds with a hit are over-represented: about 12% of the library has one in this group of screens.
Sm TGR block – qHTS Assay for the Inhibitors of Schistosoma Mansoni Peroxiredoxins; hit rate 3% among 360,000; purified TGR, DTNB reduction, TNB absorbance 405 nm; Potency, µM (titrated, usually from 114 µM), hits mostly inhibitors; Schistosoma mansoni thioredoxin glutathione reductase (TGR), Q962Y6; also: nearly all actives have a fitted effect of over 60% in size
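Kinetic colorimetric format: TGR-catalysed, NADPH-driven DTNB reduction monitored via TNB absorbance. Enzyme dispensed at 20 nM; compound exposure 15 min at room temperature before reaction start.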
SARS PLP yeast – qHTS of Yeast-based Assay for SARS-CoV PLP; S. cerevisiae expressing SARS-CoV PLpro, growth rescue; hit rate 0.19% among 330,000; AID 485353, 2010; Potency, µM (series often up to 32.9 µM), usual class: activators; calls by dose curve; also: nearly all actives have a fitted effect of over 55% in size
Pf growth 48h – Primary qHTS for delayed death inhibitors of the malarial parasite plastid, 48 hour incubation; AID 504832, 2011; hit rate 5.9% among 310,000; Potency, µM (series often up to 28.7 µM), most hits filed as inhibitors; P. falciparum luciferase growth in erythrocytes, 48 h
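A one-generation exposure of luciferase-tagged malaria parasites in RPMI 1640/Albumax erythrocyte culture, 37 C and 5% CO2. Inhibition is inferred from decreased luminescence after adding detection reagent.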
Pf growth 96h – Primary qHTS for delayed death inhibitors of the malarial parasite plastid, 96 hour incubation | P. falciparum luciferase reporter growth, 96 h | hit rate 6.9% among 320,000 | Potency, µM (titrated, usually from 28.7 µM), most hits filed as inhibitors | AID 504834, 2011
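96 h incubation, 37 C, 5% CO2, of luciferase-reporter P. falciparum-infected RBCs (2% hematocrit, 0.05% parasitemia final) with test compounds; endpoint luminescence.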
Numbers stand for hits; i = inactive; ? = inconclusive; nt = no result shown. Unless noted, calls follow the shape of the dose curve; as a rule, active = well fitted curve in the direction sought with a large enough effect; inconclusive = small, poorly fitted or top-dose-only effect, or another doubt; inactive = no such curve, though single readings can be large; an effect the other way counts as inactive or inconclusive.

SMILES	Sm TGR block	SARS PLP yeast	Pf growth 48h	Pf growth 96h
COc1ccc(Nc2nc(Cl)nc(NCCO)n2)cc1	i	i	i	i
Cc1cc(N2CCN(C)CC2)nc2ccc(NC(=O)Nc3cccc(Cl)c3)cc12	i	nt	nt	nt
O=C(O)CSc1ncnc2sc3c(c12)CCCC3	i	i	i	i
O=C(CCC(=O)N(c1ccc(F)cc1)C(C(=O)NC1CCCC1)c1ccncc1)Nc1cccnc1 (stereo unspecified)	i	i	i	?
COCCCNC(=O)c1ccc(-c2nc(CS(=O)(=O)c3ccc(C)cc3)c(C)o2)cc1	25.1µM	nt	nt	nt
C#CCOCCOCCOCCNc1nc(N2CCN(C(=O)[C@H](C)n3cc(CCCN=C(N)N)nn3)CC2)nc(N2CCN(C(=O)[C@H](C)n3cc(CCCN=C(N)N)nn3)CC2)n1	i	i	?	0.74µM
Cc1ccc(C(=O)N2CC(=O)Nc3ccc(F)cc3C2c2ccccc2)cc1[N+](=O)[O-] (stereo unspecified)	i	i	9.28µM	?
Cc1cc(NC(=O)CSc2ccc3nnc(-c4ccccc4)n3n2)no1	i	i	2.6µM	i
Cc1ccc(C)c(NC(=O)C(=O)NCC2CCCN2S(=O)(=O)c2cccs2)c1 (stereo unspecified)	i	i	?	i
COc1ccc(-c2[nH]c(-c3ccccc3)nc2SCC(=O)NCc2ccco2)cc1OC	i	i	nt	1µM
CCN1C(=O)CC(Sc2ccccc2N)C1=O (stereo unspecified)	i	i	i	1.47µM
COc1ccc2c(c1OC)C[N+]1([O-])CCc3cc4c(cc3C1C2)OCO4 (stereo unspecified)	i	i	?	4.1µM
O=C(O)Cc1ccc(O)c(O)c1	0.89µM	i	i	i
O=C1c2ccccc2C(=O)C12Cc1ccccc1N1CCN(c3ccccc3)CC12 (stereo unspecified)	i	i	i	i
Cc1ccc(-n2c(CCC(=O)O)ccc2-c2cccs2)cc1C	10µM	i	i	i
CC1(C)CC2CC(C)(CN2Cc2c(O)ccc3ccccc23)C1 (stereo unspecified)	6.31µM	i	i	i
COc1cccc(C2CC(=O)Nc3c2c(=O)[nH]c2nc4ccccc4n32)c1 (stereo unspecified)	i	nt	nt	nt
O=C(O)CCc1ccc(-c2cccs2)n1NC(=O)c1cccs1	?	i	i	i
COc1ccc(-c2cc(C(F)(F)F)n3nc(C(=O)Nc4ccccc4SC)cc3n2)cc1OC	i	nt	nt	nt
COc1ccc(CCNC(=O)CN(C)S(=O)(=O)c2ccc3c(c2)CCC(=O)N3)cc1OC	i	i	nt	i
COc1ccc(CCN2C(=S)N(C)C(=O)C2CC(=O)Nc2ccc(F)cc2)cc1 (stereo unspecified)	i	i	?	13µM
COc1ccc(-c2nc3cc(NC(=O)COc4ccccc4C)ccc3o2)cc1	i	nt	nt	nt
CCOC(=O)c1c(NC(=O)CSc2ccccc2C(=O)O)sc(C)c1C	i	i	i	i
CCCCCCCCSc1nnc(CSc2nc3nc(C)cc(C)n3n2)o1	i	i	12µM	?
Cc1cccc(N2CCN(C(=O)c3cn(C4CCCCC4)c(=O)c4c3c3ccccc3n4C)CC2)c1C	i	nt	nt	nt
SMILES	Sm TGR block	SARS PLP yeast	Pf growth 48h	Pf growth 96h
C#CCNc1c2c(nc3nnnn13)CCCC2	i	i	i	?
CSCCC(NC(=O)c1ccco1)C(=O)NC1CCC(C)CC1 (stereo unspecified)	nt	i	nt	nt
CCCn1c2ccccc2c2nnc(SCc3[nH]c(=O)[nH]c3C(=O)CCCCC(=O)OCC)nc21	i	i	?	10µM
CCOc1ccc(/C=C/c2nc(C#N)c(NCc3ccc(OC)cc3)o2)cc1	i	nt	nt	nt
COc1ccc2nc(N3CCN(C(=O)c4ccc5ncsc5c4)CC3)sc2c1	i	i	?	?
Cc1ccc(-n2ccc(=O)c(C(=O)Nc3ccc(S(=O)(=O)N4CCOCC4)cc3)n2)cc1	i	i	i	i
Cc1ccc(Cl)cc1NC(=O)Cn1cc2c(n1)CCCC2	i	i	nt	2.08µM
Cc1cc(N2CCN(c3ccc(C(F)(F)F)cc3[N+](=O)[O-])CC2)c2ccccc2n1	i	i	13.1µM	7.38µM
Cc1cc2oc(=O)cc(-c3cc4ccccc4o3)c2cc1OC(=O)N(C)C	i	i	?	?
CCOc1ccc(-n2c(=O)c3c4c(sc3n(CC(=O)Nc3cccc(C(F)(F)F)c3)c2=O)CCCCC4)cc1	i	nt	nt	nt
CCn1c(SCC(=O)Nc2cc(C)on2)nnc1-c1ccc(S(=O)(=O)N2CCCC2)cc1	i	i	?	i
CC1(C)CC(=O)c2c(nc(SCC(=O)Nc3nsc(-c4ccccc4)n3)c(C#N)c2-c2ccccc2)C1	i	i	?	14.7µM
CCOc1ccc(C(=O)NNC(=O)C2CC(=O)N(c3ccc(C)cc3)C2)cc1 (stereo unspecified)	i	i	i	i
Cc1ccc(CCNC(=O)C2CCN(S(=O)(=O)c3ccc4c(c3)CCC(=O)N4)CC2)cc1	i	i	i	i
COc1cc2c(cc1OC)/C(=C/C#N)NC(C)(C)C2	i	i	9.28µM	?
O=C1NC(=O)C2(Cc3ccccc3N3CCCC32)C(=O)N1c1cccc(Cl)c1 (stereo unspecified)	?	i	i	2.33µM
O=C(NCC(=O)N(Cc1ccco1)C(C(=O)NC1CCCC1)c1ccncc1)c1cccs1 (stereo unspecified)	35.5µM	i	i	?
Cc1ccc2nc3c(cc(C(=O)NCc4ccco4)c(=N)n3C(C)C)c(=O)n2c1	i	nt	nt	nt
CCc1c(C#N)c(SCCC(=O)Nc2ccc(F)cc2)nc2c1C(=O)CC(C)(C)C2	i	i	?	nt
CCCCCCCCCCCCCCCC[N+](C)(C)CC	i	nt	3.3µM	2.6µM
CCCCNC(=O)c1ccc(-c2nc(CS(=O)(=O)c3ccc(C)cc3)c(C)o2)cc1	39.8µM	nt	nt	nt
CCOc1ccc(NC(=O)CN(c2ccc(Cl)cc2C)S(=O)(=O)c2ccccc2)cc1	i	nt	nt	nt
Cc1cc(C)c(NC(=O)Cn2cc3c(n2)CCCC3)c(C)c1	i	i	i	i
COc1ccc(C(CC(=O)N2CCCCC2)c2c(OC)cc(OC)c3ccc(=O)oc23)cc1 (stereo unspecified)	i	i	?	?
COc1ccc(Cl)cc1S(=O)(=O)N1CCN(C(=O)c2cc(OC)c(OC)c(OC)c2)CC1	i	i	?	11.7µM
SMILES	Sm TGR block	SARS PLP yeast	Pf growth 48h	Pf growth 96h
CC[N+]1(C)CCC(=C2c3ccccc3CC(=O)c3sccc32)CC1 (stereo unspecified)	i	i	?	12µM
Cc1cnnn1-c1ccc(C(=O)CCl)cc1	5.62µM	?	i	i
CN(C)C(=O)c1ccc(NC(=O)CN2C(=O)NC3(CCCc4ccccc43)C2=O)cc1 (stereo unspecified)	i	nt	?	?
OC1(c2cccc(C(F)(F)F)c2)CCNCC1	i	i	i	13.1µM
CC1CCc2c(sc(NC(=O)C3c4ccccc4Oc4ccccc43)c2C#N)C1 (stereo unspecified)	i	nt	nt	nt
Cc1cc(-c2nn(-c3ccccc3F)cc2CN2CCC(O)CC2)c(C)s1	i	i	?	?
CCCCn1c(=O)c2oc3ccccc3c2n(Cc2ccccc2C)c1=O	i	nt	nt	nt
Cc1nnc(SCC(=O)Nc2nsc(-c3ccccc3)n2)s1	i	i	i	7.38µM
O=C1CCc2cc(S(=O)(=O)N3CCC(C(=O)NCCC4=CCCCC4)CC3)ccc2N1	i	i	nt	0.83µM
CCOc1ccc(N(CC(=O)N2CCCC2)S(=O)(=O)c2ccc(Cl)cc2)cc1	i	i	i	i
N#C/C(=C\c1ccccn1)c1ccccn1	i	i	?	8.28µM
CC(=O)N1c2c(cc(Br)cc2S(=O)(=O)N2CCN(c3cc(C)ccc3C)CC2)CC1C (stereo unspecified)	i	nt	nt	nt
